# Most compounds without a hit are left out; they make up all but 2.3% or so of the library.
# BCR signal inh = blocks chronic active B-cell receptor signaling. Potency, µM (top dose mostly 46.1 µM), inactives show top-dose activity change, negative = inhibition, usual class: inhibitors. ABC-DLBCL IkBa-CBG/CBR reporter, luminescence ratio, 4 h. 340,000 tested, 0.05% active; active = well fitted inhibition curve with a large enough effect in the signal ratio, with a control signal flat, not every such curve was filed as active; inconclusive = small, poorly fitted or top-dose-only effect, or effect the other way, or a change in a side signal; the % refers to the signal ratio;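 note: plate controls were basal doxycycline-induced cells for no effect and cells given 10 µM MG132 for full effect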
#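 TMD8 ABC-DLBCL cells carrying doxycycline-inducible green luciferase fused to IkappaBalpha plus unfused red luciferase were exposed to compounds (up to 46 uM) for 4 hrs at 37C. Activity came from the overlap-corrected green/red luminescence ratio.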
# uPA generation = inhibitors of cell surface uPA generation. cell surface uPA generation assay, qHTS. Potency, µM (top dose mostly 38.3 µM), for the others: top-dose activity change, negative = inhibition, actives largely listed as inhibitors. 330,000 tested, 0.31% active. AID 540303; active = well fitted inhibition curve with a large enough effect; inconclusive = small, poorly fitted or top-dose-only effect; inactive = no such curve, though single readings can be large or run the other way; tested in mouse RAW 264.7 cells; note: % is set by controls: 0 for no effect and ±100 for the full control effect; nearly all actives have a fitted effect of over 55% in size
# TDP43 rescue = rescues yeast growth from TDP-43 toxicity; Potency, µM (series often up to 46.1 µM), for inactives: at the highest dose growth rescue (activation), actives largely listed as activators; TDP-43 expressing yeast growth rescue, BacTiter-Glo, 24 h; AID 652104; 410,000 tested, 1.8% active; note: % of control where 0% means no effect; nearly all actives have a fitted effect of over 50% in size
#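 Galactose-induced TDP-43 yeast, OD600=0.02, compound pinned; 24 hr, 30 deg C; BacTiter-Glo luminescence for growth. Inhibitors of TDP-43 toxicity read as activators.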
# FUS suppressor = rescues growth of FUS-expressing yeast; S. cerevisiae FUS-expressing, growth rescue, OD600, 24 h; Potency, µM (doses to about 76.6 µM), usual class: activators; 390,000 tested, 0.24% active;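 note: plate controls were DMSO vehicle for no effect and reference control for full effect; nearly all actives have a fitted effect of over 55% in size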
#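 Galactose (2%) drives FUS expression in yeast precultured in raffinose; seeding density OD 0.005. Test compounds incubated 24hr at 30C and 99% humidity before absorbance at 600 nm was measured.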
# aSyn rescue = alpha-synuclein toxicity inhibition in yeast; Potency, µM (doses to about 46.1 µM), for the others: at the highest dose growth rescue (activation), hits mostly activators; Yeast expressing alpha-synuclein, growth rescue, BacTiter-Glo, 24 h; 370,000 tested, 0.14% active; note: % of control where 0% means no effect; nearly all actives have a fitted effect of over 65% in size
#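 Rescue of yeast growth: cells expressing toxic alpha-synuclein, induced in galactose at OD600 0.02, incubated with compound 24 h at 30 C. ATP luminescence quantified growth; inhibitors of toxicity appear as activators.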
# Abeta rescue = compounds reversing amyloid beta toxicity in yeast; yeast expressing A-beta42, growth rescue, OD600, 48 h; response scale: 0% DMSO, 100% iron-clioquinol control; Potency, µM (titrated, usually from 46.1 µM), most hits filed as activators; 410,000 tested, 0.063% active; note: nearly all actives have a fitted effect of over 55% in size
#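 Growth rescue measured by 600 nm absorbance after 48 h yeast culture at 30 C with compound. Values normalized between DMSO and an equimolar ferric chloride plus clioquinol control.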
# * hit, by the source's call; i = inactive; ? = inconclusive; . = no result given. Unless noted, calls come from the whole dose curve; as a rule, active = well fitted curve in the direction sought with a large enough effect; inconclusive = small, poorly fitted or top-dose-only effect, or another doubt; inactive = no such curve, though single readings can be large; an effect the other way counts as inactive or inconclusive. Potency is the fitted concentration of half-maximal effect.
SMILES,BCR signal inh,uPA generation,TDP43 rescue,FUS suppressor,aSyn rescue,Abeta rescue
Cc1ccc(NC(=O)COC(=O)c2cc(Cl)ccc2[N+](=O)[O-])c(C)c1,?,-3.3%,7.0%,.,1.2%,i
COc1cccc(-c2ncc3ccccc3c2COC(=O)N2CCCCC2)c1,-9.9%,-9.3%,?,i,-0.3%,i
O=C(c1ccco1)N1CC2(CC(c3ccc(Cl)cc3)=NO2)CN1Cc1ccc(Br)cc1 (stereo unspecified),.,.,31.6µM*,i,11.6%,i
Cc1cccc(OCCCN2C(=O)C(=O)c3cc(C)ccc32)c1,?,-24.3%,14.1µM*,i,-0.3%,i
O=C(c1ccc([N+](=O)[O-])cc1)N1CCN=C1SCc1ccccc1,16.5%,3.9%,24.0%,i,2.2%,i
CSc1nccc(Oc2cncc(Cl)c2)n1,-9.8%,2.9%,29.1%,i,2.3%,i
O=C(NCCc1csc(-c2ccccc2)n1)c1cccs1,-22.1%,6.1%,?,i,-2.0%,i
CCOCCn1c(COc2ccc(C)cc2)nc2ccccc21,0.3%,-2.9%,-6.3%,.,-0.4%,i
COc1ccc2nc(NC(=O)c3cccc(N4C(=O)CCC4=O)c3)sc2c1,?,4.47µM*,4.1%,i,-12.9%,i
Clc1ccc(CN2CCCCCC2)cc1,-0.2%,3.3%,-19.6%,i,-1.3%,i
CC(=O)c1cccc(NC(=O)CCC(=O)c2ccc(F)cc2)c1,3.0%,2.3%,-5.4%,i,0.2%,i
CC1(C(=O)Nc2cccc3ncccc23)CCN1C(=O)Cc1ccc(-c2ccccc2)cc1 (stereo unspecified),.,.,25.1µM*,?,7.1%,i
C/C=C/c1cc(OC)c2c(c1)[C@H](C)[C@@H](c1ccc(O)c(OC)c1)O2,.,-8.3%,27.5%,i,7.94µM*,i
COc1ccc(/C=N/NC(=O)COc2ccc3ccccc3c2)c(C(=O)O)c1OC,-4.4%,-1.4%,?,i,-0.2%,i
COc1ccc2c(c1)c(C(C)=O)c(C)n2CCc1ccc(OC)c(OC)c1,?,15.9%,20µM*,i,1.9%,i
C=CCNC(=O)C(=O)NCCCN1CCOCC1,-0.2%,?,9.9%,i,-0.5%,i
COc1cccc2sc(NC(=O)c3ccc4c(c3)OCCO4)nc12,.,.,29.6%,i,.,i
O=C(NCCc1ccc(Cl)cc1)c1cc2ccccn2n1,?,-0.9%,?,i,5.6%,i
O=C1/C(=C\c2ccco2)SC(=S)N1C1CCS(=O)(=O)C1 (stereo unspecified),-2.7%,-3.1%,3.7%,i,-1.7%,i
CC1(C)Cc2ccccc2-c2nnc(SCc3ccc(C#N)cc3)n21,-0.3%,3.8%,12.6µM*,i,17.9%,i
COCCNC(=S)N1CCC2CC1c1cc(-c3ccc4c(c3)OCO4)ccc12 (stereo unspecified),.,.,22.4µM*,?,22.6%,?
O=C(O)c1cccc(COc2cccc3ccccc23)c1,.,-0.2%,35.5µM*,i,-52.0%,i
CS(=O)(=O)N1CCN(c2ccccc2NC(=O)c2ccc([N+](=O)[O-])o2)CC1,0.6%,-12.2%,-93.5%,i,14.0%,i
Cc1ccc(C(=O)Nc2nc3c(s2)CCCC3)o1,?,-8.6%,14.1µM*,i,-27.1%,i
Cc1onc(-c2c(Cl)cccc2Cl)c1C(=O)c1ccc(F)cc1,4.9%,-15.4%,12.6µM*,i,0.0%,i
O=C(NC[C@H]1CCCO1)c1cccc2c1C(=O)c1ccc(-c3ccc(F)cc3OCc3ccccc3)cc1S2(=O)=O,4.3%,6.9%,-1.6%,22.4µM*,?,i
NNC(=O)/C(=C/c1cccs1)NC(=O)c1ccccc1Cl,11.2µM*,-7.8%,1.0%,i,1.0%,i

# From PubChem
